{"source": "PubChem BioAssay (NCI)", "note": "Where “and” joins values, the source holds several entries; their conditions need not be identical. Equal entries are not always repeated. About 83,000 compounds went through this panel and 20% of them were active in at least one assay; those are over-represented in the sample as a whole.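 Method: cells in 96-well plates; compound added at one concentration; 48 h incubation; percent growth measured; values under 10 scored active.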 Calls of active or inactive are those of the source."}
{"tested_on": "HL-60(TB) leukemia", "assay": "NCI-60 one-dose screen, 48 h (100 = growth as untreated, 0 = no growth, -100 = all killed)", "settings": "10 µM unless noted"}
{"smiles": "CCCCCCOc1ccc(/C=N/Nc2cc(C)nc3ccc(Br)cc23)cc1", "growth": "-13.7% (active)"}
{"smiles": "COc1ncc(F)c(OC)n1", "growth": "95.3% (inactive)"}
{"smiles": "Nc1n[nH]c2ccc([C@H]3[C@@H]4C5CCC(C5)[C@@H]4c4c(ccc5[nH]ncc45)N3S(=O)(=O)C3CC3)cc12", "note": "(stereo not given in full)", "growth": "-19.6% (active)"}
{"smiles": "COc1ccc(C)cc1NC(=O)SC(C)C", "growth": "94.7% [100 µM] (inactive)"}
{"smiles": "CN1C(=O)N(C)C2C1NN=c1s/c(=C\\c3c[nH]c4ccccc34)c(=O)n12", "note": "(stereo not given)", "growth": "-34.1% (active)"}
{"smiles": "O=C(Nc1ccccc1S)c1ccccc1", "growth": "105% (inactive)"}
{"smiles": "O=C(COc1ccc(-c2nc3ccccc3[nH]2)cc1)N=Nc1c(O)[nH]c2ccc(Cl)cc12", "growth": "39.9% (inactive)"}
{"smiles": "O=C1NCC(Nc2ccc(Br)cc2Cl)C(=O)N1", "note": "(stereo not given)", "growth": "108% (inactive)"}
{"smiles": "N/C(=N\\C(N)=N\\c1nc2ccccc2s1)c1cccc(Br)c1", "growth": "95.4% (inactive)"}
{"smiles": "COc1ccccc1/C=C/C(=O)/C=C/c1ccccc1O", "growth": "-5.37% (active)"}
{"smiles": "COc1ccc2c(c1)C(C)Cc1c(ncnc1-n1c(C)nc3ccccc31)N2C", "note": "(stereo not given)", "growth": "1.95% (active)"}
{"smiles": "CCCCn1c(=O)[nH]c(N)c([C@@H]2c3c([nH]c(=O)n(CCCC)c3=O)Oc3ccc4ccccc4c32)c1=O", "growth": "13.4% (inactive)"}
{"smiles": "Cc1ccc(NC(=O)NC(=O)CSc2nc3ccccc3nc2C)cc1", "growth": "67.9% (inactive)"}
{"smiles": "Cc1c[n+](Cc2ccc3ccccc3c2)cn1Cc1ccc2ccccc2c1", "growth": "-56.3% (active)"}
{"smiles": "CC1(C)CC[C@]2(c3nnc(-c4ccncc4)o3)CC[C@H]3C(=CC[C@H]4[C@@]3(C)CC[C@H]3C(C)(C)C(=O)CC[C@]43C)[C@@H]2C1", "growth": "3% (active)"}
{"smiles": "CCOC(=O)c1sc2ncnc(Nc3ccc4c(cnn4C(=O)Nc4ccc(C)c(Cl)c4)c3)c2c1C", "growth": "95.3% (inactive)"}
{"smiles": "COc1ccc(-c2ccc(-c3ccc(C(=N)N)c(F)c3)s2)cc1", "growth": "-79.4% (active)"}
{"smiles": "COc1ccc(C(=O)C(=O)c2ccccc2)cc1", "growth": "94.2% (inactive)"}
{"smiles": "CCOC(=O)c1cc(C(=O)c2ccc(OC)c(OC)c2)n2ccncc12", "growth": "92% (inactive)"}
{"smiles": "COc1ccc(-n2sc(=O)n(Cc3ccc(COC(=O)C(C)c4ccc(CC(C)C)cc4)cc3)c2=O)cc1", "note": "(stereo not given)", "growth": "-43.3% (active)"}
{"smiles": "CN(C)CCCn1c(=O)c2ccccc2c2ccccc21", "growth": "63.4% (inactive)"}
{"smiles": "CN(C)CCCOc1ccccc1NC1=C(Cl)C(=O)C(Nc2ccccc2OCCCN(C)C)=C(Cl)C1=O", "growth": "-33.1% (active)"}
{"smiles": "COC(=O)/C=C/c1cc(O)c2c(c1)C(C(=O)OC)C(c1ccc(O)c(O)c1)O2", "note": "(stereo not given)", "growth": "-10.5% (active) and -0.307% (active)"}
{"smiles": "CC(CN(C)C)CN1c2ccccc2CCc2ccccc21", "note": "(stereo not given)", "growth": "108% (inactive)"}
{"smiles": "Brc1ccc(-n2cc(-c3nn[nH]n3)c(-c3cccs3)n2)cc1", "growth": "104% (inactive)"}
{"smiles": "CC(=O)CC(=O)OC/C=C(/C)CCC=C(C)C", "growth": "124% (inactive)"}
{"smiles": "N#Cc1c(-c2ccc(Cl)cc2)c(C#N)c2c(C#N)c(N)nn2c1N", "growth": "85.8% (inactive)"}
{"smiles": "Cc1ccsc1-c1ccc2c(c1)COC2(CCCN(C)C)c1ccc(F)cc1", "note": "(stereo not given)", "growth": "23% (inactive)"}
{"smiles": "CCOC(=O)c1cc(C(=O)c2cc(OC)c(OC)c(OC)c2)n2ccc(-c3ccncc3)cc12", "growth": "65% (inactive)"}
{"smiles": "c1cc[n+](C2c3ccccc3C([n+]3ccccc3)c3ccccc32)cc1", "note": "(stereo not given)", "growth": "88.3% (inactive)"}
{"smiles": "C/C(=C\\CCc1ccoc1)CC/C=C(\\C)CCCC1COC(=O)C1", "note": "(stereo not given)", "growth": "95.8% (inactive)"}
{"smiles": "CCOC(=O)C1=C(C)n2nc(CC#N)c(C#N)c2NC1c1ccc(Cl)cc1", "note": "(stereo not given)", "growth": "105% (inactive)"}
{"smiles": "Cc1cc(C(c2ccccc2)c2ccccc2)ccc1NS(=O)(=O)c1ccccc1", "growth": "78.5% (inactive)"}
{"smiles": "COc1ccccc1CNCCCN1C(=O)c2ccc3c4c(ccc(c24)C1=O)C(=O)N(CCCNCc1ccccc1OC)C3=O", "growth": "-67.5% (active)"}
{"smiles": "O=S(=O)(Nc1nccs1)c1ccc(Nc2nc(-c3ccncc3)cs2)cc1", "growth": "98.6% (inactive)"}
{"smiles": "CC(C)OCc1cc(CN2CCN(c3cccc(Cl)c3)CC2)c(O)c2ncccc12", "growth": "-46% (active)"}
{"smiles": "NC(=O)c1cc(Br)cc(Br)c1NS(=O)(=O)c1ccccc1", "growth": "92.6% (inactive)"}
{"smiles": "CCN(CC)CCCNc1cccc2c(SCc3ccccc3)ccnc12", "growth": "-67.5% (active)"}
{"smiles": "COC(=O)/C=C/C(=O)NC(N)=O", "growth": "97.4% (inactive)"}
{"smiles": "Cc1cc(Nc2ncnc3ccc(NC4=NC(C)(C)CO4)cc23)ccc1Oc1ccn2ncnc2c1", "growth": "5.69% (active)"}
